# The whole screen tested about 310,000 compounds, of which about 14,000 (4.5%) showed an effect of 50% or more. Effects have a minus sign here. The list comes from a sample in which strong results are over-represented; it also holds similar structures and randomly drawn compounds.
# Target: human ether-à-go-go-related gene (hERG) potassium channel (human, UniProt Q12809)
# Assay: primary screen, population patch clamp on CHO cells stably expressing hERG; higher = less effect of the substance
# 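Note: peak tail current of the secondary pulse compared with the same well before compound.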
# Sequence of human ether-à-go-go-related gene (hERG) potassium channel (Q12809 whole entry, looked up): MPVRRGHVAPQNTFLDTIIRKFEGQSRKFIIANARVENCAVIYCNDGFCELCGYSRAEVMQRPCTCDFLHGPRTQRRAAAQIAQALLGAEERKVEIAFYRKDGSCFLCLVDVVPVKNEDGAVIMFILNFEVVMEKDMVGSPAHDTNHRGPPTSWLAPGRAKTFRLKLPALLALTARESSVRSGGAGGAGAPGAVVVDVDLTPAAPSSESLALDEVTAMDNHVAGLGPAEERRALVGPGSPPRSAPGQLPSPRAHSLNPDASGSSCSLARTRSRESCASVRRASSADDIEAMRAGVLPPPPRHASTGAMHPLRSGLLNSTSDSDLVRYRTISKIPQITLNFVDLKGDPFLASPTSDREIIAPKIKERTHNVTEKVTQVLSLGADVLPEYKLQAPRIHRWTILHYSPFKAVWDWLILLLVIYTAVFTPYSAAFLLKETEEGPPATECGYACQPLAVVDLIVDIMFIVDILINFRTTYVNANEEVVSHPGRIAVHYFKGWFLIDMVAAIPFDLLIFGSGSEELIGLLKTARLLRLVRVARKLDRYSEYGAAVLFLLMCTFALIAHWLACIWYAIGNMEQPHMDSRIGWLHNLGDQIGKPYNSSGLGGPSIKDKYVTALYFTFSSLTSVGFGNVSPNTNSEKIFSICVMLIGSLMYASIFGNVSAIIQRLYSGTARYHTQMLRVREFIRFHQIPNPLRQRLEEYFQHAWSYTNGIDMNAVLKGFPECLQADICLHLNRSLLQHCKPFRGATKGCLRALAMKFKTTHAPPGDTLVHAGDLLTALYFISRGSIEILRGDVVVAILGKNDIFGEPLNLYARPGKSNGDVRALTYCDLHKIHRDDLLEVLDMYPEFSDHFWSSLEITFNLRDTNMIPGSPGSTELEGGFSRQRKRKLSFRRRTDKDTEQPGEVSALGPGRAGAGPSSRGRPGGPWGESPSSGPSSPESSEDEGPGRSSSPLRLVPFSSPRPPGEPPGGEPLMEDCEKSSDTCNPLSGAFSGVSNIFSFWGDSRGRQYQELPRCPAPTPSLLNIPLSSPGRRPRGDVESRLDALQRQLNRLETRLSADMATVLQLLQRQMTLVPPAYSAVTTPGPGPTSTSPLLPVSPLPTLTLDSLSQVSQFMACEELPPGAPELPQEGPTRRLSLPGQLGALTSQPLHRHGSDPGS
row,Compound,"hERG current change (%, negative = inhibition) at 10uM"
1,CC(C)c1ccc(NC(=O)CSc2ncccc2C(=O)Oc2cccc([N+](=O)[O-])c2)cc1,8.39%
2,COC(=O)CSc1nnc(CSc2nc(C)cc(C)n2)n1Cc1ccco1,7.23%
3,CN(C)CCCN=Cc1c(O)n(Cc2ccccc2)c(=O)c2ccccc12,-64.5%
4,Cc1ccc(S(=O)(=O)c2ncccc2N)cc1,12.4%
5,Cc1ccc(NC(=O)c2cc(S(=O)(=O)c3ccccc3)ccc2Cl)cc1,-15.4%
6,COc1ccc(-c2c(C)oc3c(CN4CCOCC4)c(O)ccc3c2=O)cc1,7.31%
7,Cc1c(N2C(=O)CS/C2=N\N=C\c2ccc(Cl)cc2)c(=O)n(-c2ccccc2)n1C,-32.2%
8,O=C(NNc1ccccn1)C(=O)NNS(=O)(=O)c1ccc(F)cc1,12.5%
9,N#CCc1c(C#N)c(N)nc(N2CCN(S(=O)(=O)c3ccccc3)CC2)c1C#N,-0.357%
10,COCCNCCCCOc1ccc(Br)cc1C.O=C(O)C(=O)O,-36.7%
11,O=C1c2ccccc2C(=O)c2c1cccc2N1CCN(C/C=C/c2ccccc2)CC1,-7.23%
12,COCCNC(=O)c1sc2nc(-c3ccccc3)cn2c1C,-11.5%
13,COc1ccccc1NC(=O)CSc1c2c(nc3ccccc13)CCC2,-26.3%
14,CCCNC(=O)c1ccc(N2CCC3(CC2)CC(c2ccc(Cl)cc2)=NO3)c([N+](=O)[O-])c1,-74.7%
15,N#Cc1cccc(C(c2nnnn2CCc2ccccc2)N2CCN(C3CCCCC3)CC2)c1 (stereo not shown),-61%
16,Cc1ccn2c(=O)c(NC(=O)c3cccc4ccccc34)c(C)nc2c1,-1.31%
17,CS(=O)(=O)N1CCCC(C(=O)NCCN2CCC(Cc3ccccc3)CC2)C1 (stereo not shown),-28%
18,COC(=O)c1ccccc1NC(=S)N1CCN(C2CCCCC2)CC1,-22.4%
19,N#Cc1ccc(Sc2ccccn2)c([N+](=O)[O-])c1,-61.5%
20,CCn1cc(CN2CCC(n3nccc3NC(=O)CCc3ccccc3)CC2)cn1,2.28%
21,N#CCCN1CCN(C(=S)c2ccc(-c3cccc(Cl)c3)o2)CC1,-59.9%
22,OC(CN1CCOCC1)Cn1c(-c2cccc(Cl)c2)nc2ccccc21 (stereo not shown),-21.3%
23,O=C(Nc1nnc(-c2ccco2)o1)c1ccc(Cl)s1,8.23%

row,Compound,"hERG current change (%, negative = inhibition) at 10uM"
1,Cc1ccccc1OCCOc1cccc(/C=N/NC(=O)Cc2nnc(N)s2)c1,14.2%
2,O=C(/C=C/c1ccc(Br)cc1)NC1CCCCCC1,-4.17%
3,O=C(CNC(=O)c1[nH]cnc1C(=O)N[C@@H](Cc1ccccc1)C(=O)OCc1ccccc1)OCc1ccccc1,7.48%
4,Cc1nnc(NC(=O)CN2CCN(Cc3ccc(F)cc3Cl)CC2)s1,8.45%
5,O=C(COC(=O)c1cccnc1)c1ccc(Cl)cc1,4.51%
6,C=CCNC(=O)c1cc(-c2cccnc2)nc2ccccc12,-34.7%
7,C/C=C/C(=O)N1CC2(CC(c3cccc(NC(=O)COc4ccc(Cl)cc4)c3)=NO2)C[C@@H]1C(N)=O (stereo partly shown),-41.4%
8,O=C(NC12CC3CC(CC(C3)C1)C2)c1ccccc1,6.99%
9,CCn1cc(CN2CCN(CCC(C)C)C(CCO)C2)c2ccccc21 (stereo not shown),-31.9%
10,Nc1ccc(CCN2CCN(c3cccc(C(F)(F)F)c3)CC2)cc1,-67.2%
11,O=C(Oc1ccc2c3c(c(=O)oc2c1)CCCC3)c1cccs1,-4.43%
12,c1ccc(Cn2nnnc2CN2CCN(Cc3ccc4c(c3)OCO4)CC2)cc1,-61.1%
13,C=CCNCCCCOc1ccc(OCc2ccccc2)cc1.O=C(O)C(=O)O,-42.1%
14,Cc1ccc(-n2c(SCC(=O)Nc3ccc(Cl)cc3)nc(O)cc2=O)cc1,9.08%
15,COc1ccc(CN2CC(C(N)=O)Oc3ccccc32)cc1F (stereo not shown),3.16%
16,Cc1c(NC(=O)COC(=O)c2ccc(Br)o2)c(=O)n(-c2ccccc2)n1C,13.8%
17,COCc1ccccc1C1=CC(=O)C[C@H](c2ccc(OC)cc2)C1,-12.3%
18,CCc1noc(C)c1C(=O)Nc1nc(-c2ccccc2)cs1,-32.6%
19,O=C(O)C1=CC[C@@H](c2ccc(Cl)cc2)N(S(=O)(=O)c2ccc(Cl)cc2)[C@H]1c1cccc(Cl)c1,25.9%
20,Cc1cccn2c(=O)c3cc(C(N)=S)c(=N)n(CCCN4CCOCC4)c3nc12,-87.6%
21,COc1ccc(-c2[nH]ncc2[C@@H]2C[C@H]3CN(Cc4ccccc4C)C(=O)[C@]34CCCN24)cc1,-51.7%
22,O=C(O)Cc1cccc2ccccc12,16.6%
23,Cc1cccc(C(=O)N2CCN(Cc3nc4sc5c(c4c(=O)[nH]3)CCCC5)CC2)c1,-58.4%

# Reference: PMC4336329 (PLoS ONE, 2015)
